Compound activity from PubChem BioAssay.
NS1 inh: qHTS Assay for Inhibitors of Influenza NS1 Protein Function; Potency, µM (doses to about 46.1 µM), for inactives: at the highest dose activity, positive = more growth; hit rate 0.4% among 270,000; AID 2326, 2010; calls by dose curve; note: potency is the fitted concentration of half-maximal effect; actives are rising curves; nearly all actives have a fitted effect of over 50% in size
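Read-out: OD600 growth recovery of NS1-expressing budding yeast. Cells grown overnight at 30C in -URA glucose medium, washed, resuspended and diluted 1:100 in 2% galactose assay medium, pH 6.0. Same strain lacking NS1 served as positive control.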
Shiga toxin inh: A qHTS for Small Molecule Inhibitors of Shiga Toxin; Vero cells, Shiga toxin protein synthesis inhibition reporter; inhibition, % at 38.7 µM; hit rate 9.2% among 290,000; AID 2315, 2010; in the data active = inhibition mostly above about 28%, no sharp cut-off; inactive = mostly below about 43%; note: 0% is about no effect
Cycloheximide cs: Cycloheximide Counterscreen for Small Molecule Inhibitors of Shiga Toxin; max response, %; cell reporter, cycloheximide protein synthesis inhibition counterscreen; hit rate 12% among 300,000; in the data active = max response mostly above about 13%, no sharp cut-off; inactive = mostly below about 14%; note: read at 38.3 µM for the half of the compounds with a filed dose; 0% is about no effect
LmPK inhibitor: qHTS Assay for Inhibitors of Leishmania Mexicana Pyruvate Kinase (LmPK); Potency, µM (highest dose often 57.5 µM), for the others: at the top dose activity change, negative = inhibition, actives largely listed as inhibitors; purified LmPK, Kinase-Glo ATP luminescence, 1 h; hit rate 0.37% among 290,000; Q27686; note: potency is the fitted concentration of half-maximal effect; % is set by controls: 0 for no effect and ±100 for the full control effect
Target sequence (Q27686 whole entry, looked up): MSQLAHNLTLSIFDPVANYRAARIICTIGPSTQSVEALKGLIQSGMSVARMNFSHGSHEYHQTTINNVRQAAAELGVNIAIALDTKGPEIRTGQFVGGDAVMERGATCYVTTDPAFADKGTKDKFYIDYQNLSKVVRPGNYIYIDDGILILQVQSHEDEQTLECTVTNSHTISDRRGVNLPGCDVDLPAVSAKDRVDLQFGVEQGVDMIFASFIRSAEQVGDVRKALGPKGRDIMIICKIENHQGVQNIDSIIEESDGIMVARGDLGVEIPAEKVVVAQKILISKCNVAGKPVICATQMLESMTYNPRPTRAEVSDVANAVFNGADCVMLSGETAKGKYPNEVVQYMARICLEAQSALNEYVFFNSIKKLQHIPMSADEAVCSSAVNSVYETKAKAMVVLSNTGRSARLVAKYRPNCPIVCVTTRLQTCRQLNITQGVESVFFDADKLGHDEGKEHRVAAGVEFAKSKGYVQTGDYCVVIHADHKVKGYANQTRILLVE
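Purified LmPK (0.1 nM) with 0.5 mM PEP and 0.1 mM ADP in imidazole buffer pH 7.2 with MgCl2/KCl, 1 h at room temperature. ATP formed was read by luciferase luminescence and normalized to no-enzyme and uninhibited controls.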
FBPA Giardia inh: qHTS Assay for Inhibitors of Fructose-1,6-bisphosphate Aldolase from Giardia Lamblia; purified Giardia FBPA; Potency, µM (doses to about 59.6 µM), for the others: top-dose activity, negative = inhibition, actives largely listed as inhibitors; hit rate 0.71% among 290,000; AID 2451, 2010; note: potency is the fitted concentration of half-maximal effect; % is set by controls: 0 for no effect and ±100 for the full control effect; nearly all actives have a fitted effect of over 55% in size
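40 nM FBPA preincubated 10 min at RT with compound (up to 57.5 uM final), then substrate plus GAPDH/TPI/NAD/arsenate coupling and diaphorase/resazurin added. Fluorescence read after 20 min at RT, 525/598 nm.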
* hit, by the source's call; i = inactive; ? = inconclusive; / = no result shown; + = active, no number; [ ] = dose if it differs, or a comment. In the library only some 14% were active in any assay of this set; here they are far more common. Unless noted, calls come from the whole dose curve; as a rule, active = well fitted curve in the direction sought with a large enough effect; inconclusive = small, poorly fitted or top-dose-only effect, or another doubt; inactive = no such curve, though single readings can be large; an effect the other way counts as inactive or inconclusive.

SMILES | NS1 inh | Shiga toxin inh | Cycloheximide cs | LmPK inhibitor | FBPA Giardia inh
CN(C)/C=C(\C#N)C(=O)Nc1ccc(F)c(Cl)c1 | 3% | 52* | 24* | 5% | 4%
CC(/C=N/NC(=O)c1cnccn1)=C\c1ccco1 | -2% | 39 | 32* | -7% | ?
O=C(Nc1ccccc1O)c1ccc([N+](=O)[O-])cc1 | -3% | 78* | 27* | 1% | 16%
NC(=O)c1ccccc1NS(=O)(=O)c1ccc(F)cc1 | 7% | -21 | 1 | 5% | 11%
O=C(O)c1ccc(-n2cccn2)c([N+](=O)[O-])c1 | 0% | -10 | -4 | 3% | 7%
CCc1ccc(NC(=O)Cn2cccc2)cc1 | / | 66 | 25* | -2% | -4%
COc1ccc(/C=C/C(=O)NCCCN2CCCC2)cc1 | 2% | 20 | -4 | -5% | -14%
CN(C)CCCCOc1ccc(Br)cc1Cl | 2% | 28 | 14* | 1% | -25%
N#CC(C#N)=Cc1cc(O)c(O)c(O)c1 | 16% | / | / | / | 16µM*
NC(=NC(=O)c1ccc(Cl)cc1)N1N=CCC1c1ccccc1 (stereo not drawn) | 11% | -4 | 1 | 2% | 14%
CC(C)OC(=O)c1c(N)sc2c1CCCC2 | -35% | / | / | / | /
O=C(Nc1ccc(N2CCOCC2)nc1)c1ccccc1Cl | -3% | 28 | 29* | 1% | 1%
CCCN1CCC(=NNC(=O)c2ccc(Br)o2)CC1 | -19% | 70* | 41* | -6% | -10%
CC(=O)Nc1ccc(Oc2nc(-c3ccccn3)nc3ccccc23)cc1 | -4% | 54* | 58* | 1% | 12%
COC(=O)c1ccc(COc2ccc(/C=N/Nc3nc(C)cc(=O)[nH]3)cc2)cc1 | 4% | 45* | 9 | -10% | 0%
CC(C)(C)c1csc(Sc2ccc([N+](=O)[O-])cn2)n1 | -2% | 50* | 23* | 2% | -10%
NC(=O)CSC1=Nc2ccccc2C2=NC(c3ccccc3)C(=O)N12 (stereo not drawn) | / | 21 | -3 | 8% | 1%
COc1ccc(-c2cc(C(=O)Nc3c(C)n(C)n(-c4ccccc4)c3=O)c3ccccc3n2)c(OC)c1 | 0% | 6 | -2 | 4% | /
CCC(OC(=O)C(NC(=O)c1ccccc1)c1ccccc1)C(=O)Nc1cc(C)on1 (stereo not drawn) | -17% | 26 | -2 | -2% | -2%
COCCc1nc2ccc(C(=O)N(C)Cc3cccc(-n4cccn4)c3)cc2o1 | -12% | 82* | 62* | -9% | /
Cc1cc(NC(=O)c2ccc(F)cc2)no1 | 8% | 91* | 33* | 3% | 10%
CCc1ccc(CNC(=O)c2ccc(NC(=O)C3=CSCCO3)cc2)cc1 | 0% | 21* | 33* | -6% | /
Nc1nc2ccc(Oc3ccccc3)cc2s1 | -100% | 70* | 30* | -2% | -8%
COCC(=O)N1CCC2(CCCN(Cc3ccc(C#N)cc3)C2)CC1 | / | / | / | / | 6%
O=C(NCCN1CCOCC1)c1cc2ccccc2o1 | -9% | -3 | -4 | 0% | -4%
SMILES | NS1 inh | Shiga toxin inh | Cycloheximide cs | LmPK inhibitor | FBPA Giardia inh
COc1cc(C(=O)Oc2ccc3c(OC)c4ccoc4nc3c2OC)cc(OC)c1OC | / | / | / | / | 5%
CCC1CCCCN1C(=O)NC(=O)c1ccccc1 (stereo not drawn) | 3% | -1 | -2 | -13% | /
COc1ccc(NC(=O)Cc2c(Sc3ccccc3)c3ccccc3n2C)cc1 | 19% | -8 | -1 | 1% | 0%
C#CCCCO/N=C1/C[C@@H](O)[C@@H](O)[C@@H]2[C@H]3C(=O)N(c4ccc(F)cc4F)C(=O)[C@@H]3CC[C@@H]12 | / | / | / | / | 4%[12.9 µM]
O=C(COc1cccnc1[N+](=O)[O-])NCc1ccc(F)cc1 | -4% | -7 | -5 | -1% | -3%
Cc1ccc(C(=O)N2N=C(c3cccc(NS(C)(=O)=O)c3)CC2c2cccs2)cc1 (stereo not drawn) | ? | -14 | -3 | 2% | 9%
O=C(Nc1ccc(Br)cc1)C1CC(c2c(F)cccc2Cl)=NO1 (stereo not drawn) | -30% | 16 | 13* | -2% | -8%
